Experimental data taken from PubChem BioAssay (Tox21).
Inconclusive results are not listed. Active and inactive are the calls of the source. Unless noted, the call rests on the fitted dose curve; in most records, active means well fitted curve in the direction sought with a large enough effect in the repeat runs; inconclusive means weak or mixed curves; inactive means no such curve, though single readings can be large; an effect the other way counts as inactive or inconclusive.

What was measured:
[1] = qHTS assay to identify small molecule agonists of H2AX (AID 1224845; active means well fitted activation curve with a large enough effect in the signal ratio in the repeat runs, not every such curve was filed as active; the % refers to the signal ratio; further: potency means the concentration at half of the fitted maximal effect)
Summary of the method: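 Phospho-H2AX Ser139 measured by HTRF (ex 320 nm; em 665 and 620 nm) after 24 hr antibody incubation. Compounds, 15 concentrations, 0.76% DMSO, were applied to CHO-K1 cells for 3hr at 37C before lysis.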

[2] = qHTS assay to identify small molecule agonists of the hypoxia (HIF-1) signaling pathway (AID 1224846; active means well fitted activation curve with a large enough effect in the signal ratio in the repeat runs, not every such curve was filed as active; the % refers to the signal ratio)
Summary of the method: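 Compounds from the Tox21 10K library, dissolved in DMSO, are tested for induction of a hypoxia response element–controlled beta-lactamase reporter in ME-180 cells. Exposure lasts 17 hrs at 37C after a 5 hr settling period, followed by CCF4-AM FRET substrate.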

[3] = qHTS assay to identify small molecule agonists of H2AX - cell viability counter screen (AID 1224847; calls by dose curve;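 further: wild-type CHO-K1 cells; top concentration of the series differs between compounds; nearly all actives have a fitted effect of over 30% in size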)
Summary of the method: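 Cells plated first: CHO-K1, 1000 per well in 10% FBS medium, incubated overnight at 37C. Then 15-point compound titration added (final DMSO 0.76%) for 3 hr. Finally CellTiter-Glo added and luminescence read.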

[4] = qHTS assay to identify small molecule antagonists of the estrogen related receptor (ERR) signaling pathway from Tox21 library (AID 1224848); further: nearly all actives have a fitted effect of over 50% in size
Summary of the method: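 ERR cell line, 2,000 cells/well. 6 h settle, then compound (DMSO) added; 18 h at 37 C; ONE-Glo luminescence after 30 min RT.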

[5] = qHTS assay to identify small molecule agonists of the estrogen related receptor (ERR) signaling pathway from Tox21 library (AID 1224849; calls by dose curve; further: nearly all actives have a fitted effect of over 15% in size); conditions: ERR reporter cell line, ONE-Glo luciferase, 18 h; at 92.4 µM (top of the series) unless noted
Summary of the method: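 Cells carrying the ERR reporter were plated and allowed to settle for 6 h, exposed to library compounds for 18 h at 37 C, then lysed with ONE-Glo and luminescence measured.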

[6] = qHTS RealTime-Glo MT Cell Viability Assay in HepG2 cells - 24 hour (AID 1224867); further: nearly all actives have a fitted effect of over 50% in size
Summary of the method: (§1)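 HepG2 cells were seeded at 600 cells/well together with NanoLuc luciferase and a cell-permeant prosubstrate, preincubated 5 h at 37 C/5% CO2, then pin-dosed with compounds in DMSO. Nonlytic luminescence from viable cells was read at each time point.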

[7] = qHTS RealTime-Glo MT Cell Viability Assay in HEK293 cells - 32 hour (AID 1224868); further: nearly all actives have a fitted effect of over 50% in size; further: potency means the concentration at half of the fitted maximal effect
Summary of the method: (§2)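 HEK293 cells were seeded at 600 cells/well together with NanoLuc luciferase and cell-permeant prosubstrate, preincubated 5 h at 37 C/5% CO2, then given compound in DMSO by pintool. Luminescence from viable-cell prosubstrate reduction was read repeatedly over 40 h.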

[8] = qHTS RealTime-Glo MT Cell Viability Assay in HepG2 cells - 40 hour (AID 1224870); further: nearly all actives have a fitted effect of over 50% in size
Summary of the method: (§3)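 Real-time viability: cells seeded at 600 per well together with NanoLuc and cell-permeant prosubstrate, compounds added after 5 h incubation. Luminescence tracked at 0, 8, 16, 24, 32 and 40 h of exposure.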

[9] = A CellTox Green Cytotoxicity Assay to monitor cytotoxicity in HEK293 cells - 40 hour (AID 1224871); further: nearly all actives have a fitted effect of over 45% in size; further: potency means the concentration at half of the fitted maximal effect
Summary of the method: (§4)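 Cells (HEK293, 600/well) and dye reagent are dispensed together. After 5 h at 37 C, 23 nL compound is pinned in. Plates stay at 37 C for 40 h with fluorescence read at 0h, 8h, 16h, 24h, 32h and 40h.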

[10] = qHTS RealTime-Glo MT Cell Viability Assay in HepG2 cells - 8 hour (AID 1224873); further: nearly all actives have a fitted effect of over 55% in size
Summary of the method: as §3

[11] = qHTS RealTime-Glo MT Cell Viability Assay in HEK293 cells - 40 hour (AID 1224874); conditions: RealTime-Glo luminescence; max response: hits give low values; further: nearly all actives have a fitted effect of over 50% in size; further: potency means the concentration at half of the fitted maximal effect
Summary of the method: (§5)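 Real-time viability in HEK293: signal arises when living cells convert a prosubstrate for NanoLuc in the medium, so luminescence tracks viable cell number. Compound (23 nL, DMSO) added 5 h post-seeding; kinetic reads at 0–40 h, 37 C.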

[12] = A CellTox Green Cytotoxicity Assay to monitor cytotoxicity in HEK293 cells - 24 hour (AID 1224875); further: nearly all actives have a fitted effect of over 45% in size
Summary of the method: as §4

[13] = A CellTox Green Cytotoxicity Assay to monitor cytotoxicity in HepG2 cells - 16 hour (AID 1224876); further: nearly all actives have a fitted effect of over 45% in size; further: potency means the concentration at half of the fitted maximal effect
Summary of the method: (§6)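 Cells and non-lytic dye reagent are dispensed together (600 HepG2 cells/well) and incubated 5 h before DMSO compound transfer. Kinetic fluorescence is then recorded in the same wells during 40 h at 37 C.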

[14] = qHTS RealTime-Glo MT Cell Viability Assay in HepG2 cells - 32 hour (AID 1224877); further: nearly all actives have a fitted effect of over 55% in size
Summary of the method: as §1

[15] = A CellTox Green Cytotoxicity Assay to monitor cytotoxicity in HepG2 cells - 24 hour (AID 1224878); further: nearly all actives have a fitted effect of over 45% in size; further: potency means the concentration at half of the fitted maximal effect
Summary of the method: as §6

[16] = A CellTox Green Cytotoxicity Assay to monitor cytotoxicity in HepG2 cells - 40 hour (AID 1224879); further: nearly all actives have a fitted effect of over 40% in size; further: potency means the concentration at half of the fitted maximal effect
Summary of the method: as §6

[17] = qHTS RealTime-Glo MT Cell Viability Assay in HEK293 cells - 0 hour (AID 1224880)
Summary of the method: as §5

[18] = A CellTox Green Cytotoxicity Assay to monitor cytotoxicity in HEK293 cells - 32 hour (AID 1224881); further: nearly all actives have a fitted effect of over 40% in size
Summary of the method: as §4

[19] = A CellTox Green Cytotoxicity Assay to monitor cytotoxicity in HEK293 cells - 0 hour (AID 1224869); further: nearly all actives have a fitted effect of over 50% in size
Summary of the method: as §4

[20] = qHTS RealTime-Glo MT Cell Viability Assay in HEK293 cells - 16 hour (AID 1224872)
Summary of the method: as §2
On the % scale 0 is the no-effect control and ±100 the full control effect.

CCC1CCC(CCC(=O)O)C1 (stereo not given)
inactive: Potency [1] | outcome [2] | Potency [3] | Potency [4] | activity change, positive = activation [5] -14.4% | Potency [6] | Potency [7] | Potency [8] | Potency [9] | Potency [10] | max response [11] -15.6% | Potency [12] | Potency [13] | Potency [14] | Potency [15] | Potency [16] | Potency [17] | Potency [18]

C=C(C)C(=O)OCCC(F)(F)C(F)(F)C(F)(F)C(F)(F)C(F)(F)C(F)(F)F
inactive: Potency [1] | outcome [2] | Potency [3] | Potency [6] | Potency [7] | Potency [19] | Potency [8] | Potency [9] | Potency [20] | Potency [10] | max response [11] 0.419% | Potency [12] | Potency [13] | Potency [14] | Potency [15] | Potency [16] | Potency [17] | Potency [18]

CCCCCCC(O)CCCCCCCCCCC(=O)OC (stereo not given)
inactive: Potency [1] | outcome [2] | Potency [3] | Potency [6] | Potency [7] | Potency [19] | Potency [8] | Potency [9] | Potency [20] | Potency [10] | max response [11] -16.2% | Potency [12] | Potency [13] | Potency [14] | Potency [15] | Potency [16] | Potency [17] | Potency [18]

CC(C)C(=O)OCCOc1ccccc1
inactive: Potency [1] | outcome [2] | Potency [3] | Potency [6] | Potency [7] | Potency [19] | Potency [8] | Potency [9] | Potency [20] | Potency [10] | max response [11] 2.62% | Potency [12] | Potency [13] | Potency [14] | Potency [15] | Potency [16] | Potency [17] | Potency [18]

CCN(CC)CC(=O)Nc1c(C)cccc1C(=O)OC
inactive: Potency [1] | outcome [2] | Potency [3] | Potency [6] | Potency [7] | Potency [19] | Potency [8] | Potency [9] | Potency [20] | Potency [10] | max response [11] 0.513% | Potency [12] | Potency [13] | Potency [14] | Potency [15] | Potency [17] | Potency [18]

CNCc1ccc(NC(=O)c2c[nH]c3c2C(=O)CCC3)cc1
inactive: Potency [1] | outcome [2] | Potency [3] | Potency [4] | activity change, positive = activation [5] -17.3% | Potency [6] | Potency [19] | Potency [8] | Potency [10] | Potency [12] | Potency [13] | Potency [14] | Potency [15] | Potency [17] | Potency [18]

CC1=C2[C@@H]([C@H](C)CC[C@H]2/C=C(\C)C(=O)O)[C@H](O)C1
inactive: Potency [1] | outcome [2] | Potency [3] | Potency [6] | Potency [7] | Potency [19] | Potency [8] | Potency [9] | Potency [20] | Potency [10] | max response [11] -2.63% | Potency [12] | Potency [13] | Potency [15] | Potency [17] | Potency [18]

CCOC(=O)c1c(N)sc2c1CCN(Cc1ccccc1)C2
active: Potency [7] 21.3 µM | Potency [11] 19 µM
inactive: Potency [1] | outcome [2] | Potency [3] | Potency [6] | Potency [19] | Potency [8] | Potency [9] | Potency [10] | Potency [13] | Potency [14] | Potency [15] | Potency [16] | Potency [17] | Potency [18]

CCCCCC
inactive: Potency [1] | outcome [2] | Potency [3] | Potency [6] | Potency [7] | Potency [19] | Potency [8] | Potency [9] | Potency [20] | Potency [10] | max response [11] 0.47% | Potency [12] | Potency [13] | Potency [14] | Potency [16] | Potency [17] | Potency [18]

Cc1cn([C@H]2C[C@H](F)[C@@H](CO)O2)c(=O)[nH]c1=O
inactive: outcome [2] | Potency [3] | Potency [6] | Potency [7] | Potency [19] | Potency [8] | Potency [9] | Potency [10] | max response [11] 16.7% | Potency [12] | Potency [13] | Potency [14] | Potency [15] | Potency [17] | Potency [18]
active: Potency [1] 0.0438 µM

O=C(O)CCC(=O)OC[C@@H](NC(=O)C(Cl)Cl)[C@H](O)c1ccc([N+](=O)[O-])cc1
inactive: Potency [1] | outcome [2] | Potency [3] | Potency [6] | Potency [7] | Potency [19] | Potency [8] | Potency [20] | Potency [10] | max response [11] 5.1% | Potency [14] | Potency [17]
active: Potency [9] 21.3 µM | Potency [13] 9.52 µM | Potency [15] 19 µM | Potency [16] 19 µM

CC(=O)C(=O)CC(C)C
inactive: Potency [1] | outcome [2] | Potency [3] | Potency [6] | Potency [7] | Potency [19] | Potency [8] | Potency [9] | Potency [20] | Potency [10] | max response [11] 9.63% | Potency [12] | Potency [13] | Potency [16] | Potency [17] | Potency [18]

CC(=O)c1ccc[nH]1
inactive: Potency [1] | outcome [2] | Potency [3] | Potency [6] | Potency [7] | Potency [19] | Potency [8] | Potency [9] | Potency [10] | max response [11] -0.568% | Potency [12] | Potency [13] | Potency [14] | Potency [15] | Potency [16] | Potency [17] | Potency [18]

CC1=CC[C@@]23C[C@@H]1C(C)(C)[C@@H]2CC[C@H]3C
inactive: Potency [1] | outcome [2] | Potency [3] | Potency [6] | Potency [7] | Potency [19] | Potency [8] | Potency [9] | Potency [20] | Potency [10] | max response [11] 1.49% | Potency [12] | Potency [13] | Potency [14] | Potency [18]

BrC(Br)C(Br)Br
inactive: Potency [1] | outcome [2] | Potency [3] | Potency [6] | Potency [7] | Potency [19] | Potency [8] | Potency [9] | Potency [20] | Potency [10] | max response [11] -12.1% | Potency [12] | Potency [13] | Potency [14] | Potency [16] | Potency [17] | Potency [18]
